Inconclusive results are not listed. Active and inactive are the calls of the source. How the source made its calls, unless noted: active means hit-call score of the fitted dose curve at least 0.9, where 1 is the maximum; inconclusive means response in the unintended direction; inactive means score below 0.9.
Assays:
THRA (gene 7067) [1] = target: THRA (gene 7067) (UniProt P10827); experiment: TOX21_TRA_COA_Agonist_Followup_ratio: Tox21 Thyroid Hormone Receptor alpha Agonism through Coactivator Recruitment Follow-Up Assay, Ratio (AID 2283948; active means hit-call score of the fitted dose curve at least 0.9, where 1 is the maximum; inactive means score below 0.9)
THRA (gene 7067), sequence (P10827 whole entry, looked up, the tested form may be a part): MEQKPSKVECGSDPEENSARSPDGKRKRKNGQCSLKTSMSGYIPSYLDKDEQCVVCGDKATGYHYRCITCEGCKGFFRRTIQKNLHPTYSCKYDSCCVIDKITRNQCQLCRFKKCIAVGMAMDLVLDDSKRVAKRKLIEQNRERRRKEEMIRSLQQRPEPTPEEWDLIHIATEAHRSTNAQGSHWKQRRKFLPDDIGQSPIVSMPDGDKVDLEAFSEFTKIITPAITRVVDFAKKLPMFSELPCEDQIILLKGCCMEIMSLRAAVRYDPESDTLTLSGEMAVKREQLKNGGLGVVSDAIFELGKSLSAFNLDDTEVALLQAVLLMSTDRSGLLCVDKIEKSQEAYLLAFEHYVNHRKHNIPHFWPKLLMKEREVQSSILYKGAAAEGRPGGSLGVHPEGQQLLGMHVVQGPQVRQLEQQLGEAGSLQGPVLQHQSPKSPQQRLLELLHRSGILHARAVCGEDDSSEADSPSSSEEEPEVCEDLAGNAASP
Outline: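 GST-TRa LBD 2.5 nM + 0.10% BSA + cpd; add fluorescein-SRC-2 200 nM, Tb-anti-GST 2 nM. TR-FRET ex 340, em 520/495 ratio. Norm: DMSO 0%, T3 100%; gain-of-signal fit.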

THRB (gene 7068) [2] = target: THRB (gene 7068) (UniProt P10828); experiment: TOX21_TRB_BLA_Agonist_Followup_ratio: Tox21 Thyroid Hormone Receptor beta Agonism Beta-lactamase (BLA) Follow-Up Assay, Ratio (AID 2283954)
THRB (gene 7068), sequence (P10828 whole entry, looked up, the tested form may be a part): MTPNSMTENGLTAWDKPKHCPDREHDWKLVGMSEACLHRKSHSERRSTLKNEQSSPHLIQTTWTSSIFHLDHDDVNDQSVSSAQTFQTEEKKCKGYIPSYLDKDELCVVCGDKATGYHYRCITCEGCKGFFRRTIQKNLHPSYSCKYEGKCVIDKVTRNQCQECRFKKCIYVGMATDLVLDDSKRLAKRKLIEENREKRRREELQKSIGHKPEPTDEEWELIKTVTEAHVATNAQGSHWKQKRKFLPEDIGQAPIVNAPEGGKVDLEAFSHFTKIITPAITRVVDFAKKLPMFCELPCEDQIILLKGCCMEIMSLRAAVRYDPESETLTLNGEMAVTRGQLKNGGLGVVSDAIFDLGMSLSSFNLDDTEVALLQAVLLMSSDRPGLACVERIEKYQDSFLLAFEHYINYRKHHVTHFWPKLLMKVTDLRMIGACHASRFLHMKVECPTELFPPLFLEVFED
Outline: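 Human TRβ LBD–GAL4 DBD fusion in GeneBLAzer UAS-bla HEK293T cells; 11 concentrations in triplicate, 18 h at 37°C/5% CO2, T3 as agonist control. CCF4-AM substrate 2 h at room temperature; 460:530 nm ratio fitted for gain of signal versus DMSO.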

THRB (gene 7068) [3] = target: THRB (gene 7068) (UniProt P10828); experiment: TOX21_TRB_COA_Agonist_Followup_ratio: Tox21 Thyroid Hormone Receptor beta Agonism through Coactivator Recruitment Follow-Up Assay, Ratio (AID 2283963; active means hit-call score of the fitted dose curve at least 0.9, where 1 is the maximum; inactive means score below 0.9)
Outline: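 First, the GST-fused TRβ ligand-binding domain (5.0 nM) was incubated with test compound in 0.10% BSA. Next, fluorescein-tagged SRC-2 peptide (200 nM) and terbium anti-GST antibody (2 nM) were added. Finally, TR-FRET emission ratios were normalized against DMSO and T3 controls.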

[4] = target: Retinoic acid receptor RXR-alpha (Homo sapiens) (UniProt P19793); experiment: TOX21_TR_RXR_BLA_Agonist_Followup_ratio: Tox21 Thyroid Hormone Receptor beta Retinoid X Receptor alpha (RXRa) Agonism Beta-lactamase (BLA) Follow-Up Assay, Ratio (AID 2283968)
Retinoic acid receptor RXR-alpha (Homo sapiens), sequence (P19793 whole entry, looked up, the tested form may be a part): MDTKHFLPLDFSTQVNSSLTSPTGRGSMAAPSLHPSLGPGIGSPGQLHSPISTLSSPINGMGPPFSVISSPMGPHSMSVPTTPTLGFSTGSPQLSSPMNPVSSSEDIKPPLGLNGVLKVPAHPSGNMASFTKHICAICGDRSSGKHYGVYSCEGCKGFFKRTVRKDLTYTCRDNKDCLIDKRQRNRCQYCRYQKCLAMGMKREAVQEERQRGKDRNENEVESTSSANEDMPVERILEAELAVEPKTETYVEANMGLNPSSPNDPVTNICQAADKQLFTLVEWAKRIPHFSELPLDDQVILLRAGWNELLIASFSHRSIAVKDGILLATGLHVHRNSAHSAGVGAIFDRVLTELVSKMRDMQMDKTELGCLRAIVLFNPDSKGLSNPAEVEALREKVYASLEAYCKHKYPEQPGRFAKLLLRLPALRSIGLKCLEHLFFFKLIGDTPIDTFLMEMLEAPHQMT
Outline: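 HEK293T RXRa-bla, qHTS; cpd 11-pt conc. in triplicate, 16 h 37C/5% CO2; CCF4-AM 2 h RT; ratio 460:530 nm; agonist direction vs DMSO; 9-cis retinoic acid as positive control.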

[5] = TOX21_TR_RXR_BLA_Agonist_Followup_viability: Viability Assessment in the Tox21 Thyroid Hormone Receptor beta Retinoid X Receptor alpha (RXRa) Agonism Beta-lactamase (BLA) Follow-Up Assay (AID 2283970)
Outline: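 Cells: HEK293T RXRa-UAS-bla, 2,500/well; medium phenol red-free DMEM + 2% charcoal-stripped FBS; 16h, 37C/5% CO2; qHTS concentration series. Read: CellTiter-Glo luminescence (ATP); bidirectional fit, DMSO = baseline.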

THRA (gene 7067) [6] = target: THRA (gene 7067) (UniProt P10827); experiment: TOX21_TRA_COA_Antagonist_Followup_ratio: Tox21 Thyroid Hormone Receptor alpha Antagonism through Coactivator Recruitment Follow-Up Assay, Ratio (AID 2283953)
Outline: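 520:495 nm emission ratio (excitation 340 nm) reports fluorescein-SRC-2 peptide recruitment to GST-TRα LBD by TR-FRET with Tb anti-GST antibody. Values were normalized to DMSO (0%) and T3 control wells (100%); loss of signal indicated antagonism.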

THRB (gene 7068) [7] = target: THRB (gene 7068) (UniProt P10828); experiment: TOX21_TRB_BLA_Antagonist_Followup_ratio: Tox21 Thyroid Hormone Receptor beta Antagonism Beta-lactamase (BLA) Follow-Up Assay, Ratio (AID 2283958)
Outline: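 HEK293T TRb-bla (GAL4 DBD + hTRβ LBD), 2% cs-FBS phenol red-free DMEM, 5 h attach; cpds 11-pt triplicate, 18 h 37C; CCF4-AM 2 h RT; 460/530 ratio vs DMSO; CellTiter-Glo viability same wells.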

[8] = TOX21_TRB_BLA_Antagonist_Followup_viability: Viability Assessment in the Tox21 Thyroid Hormone Receptor beta Antagonism Beta-lactamase (BLA) Follow-Up Assay (AID 2283961)
Outline: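 Viability read as CellTiter-Glo ATP luminescence (loss of signal = cytotoxicity) in the same plates as the TRβ-bla readout. TRβ-LBD/GAL4 UAS-bla HEK293T cells were exposed to compounds, 11 concentrations in triplicate, for 18 h at 37C/5% CO2.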

THRB (gene 7068) [9] = target: THRB (gene 7068) (UniProt P10828); experiment: TOX21_TRB_COA_Antagonist_Followup_ratio: Tox21 Thyroid Hormone Receptor beta Antagonism through Coactivator Recruitment Follow-Up Assay, Ratio (AID 2283967)
Outline: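 Cell-free TR-FRET: GST-TRb LBD (5.0 nM) with fluorescein-SRC-2 peptide (200 nM) and Tb anti-GST antibody (2 nM), 0.10% BSA. 520:495 nm emission ratio normalized to DMSO (0%) and T3 (100%).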

[10] = target: Retinoic acid receptor RXR-alpha (Homo sapiens) (UniProt P19793); experiment: TOX21_TR_RXR_BLA_Antagonist_Followup_ratio: Tox21 Thyroid Hormone Receptor beta Retinoid X Receptor alpha (RXRa) Antagonism Beta-lactamase (BLA) Follow-Up Assay, Ratio (AID 2283972)
Outline: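 Beta-lactamase reporter readout as cleaved/uncleaved substrate ratio (460:530 nm) after 2 h substrate loading at room temperature. GAL4-RXRa bla HEK293T cells were exposed 16 h at 37C to 11-point compound series; loss of signal scored against DMSO baseline.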

With `CC(C)(C)c1cc(C(C)(C)C)c(O)c(C(C)(C)C)c1` the outcome (THRA (gene 7067) [1]) was “inactive”, the outcome (THRB (gene 7068) [2]) was “inactive” and the outcome (THRB (gene 7068) [3]) was “inactive”. The AC50 [4] was 59.6 µM (active) and the outcome [5] was “inactive”.

In the case of `C#C[C@]1(O)CC[C@H]2[C@@H]3CCC4=CC(=O)CC[C@@H]4[C@H]3CC[C@@]21C`, the outcome (THRA (gene 7067) [6]) is reported as “inactive”, the outcome (THRB (gene 7068) [7]) is reported as “inactive” and the outcome [8] is reported as “inactive”. For the same compound, the outcome (THRB (gene 7068) [9]) was “inactive” and the outcome [10] was “inactive”.

For `O=C(O)Cc1cc(I)c(Oc2cc(I)c(O)c(I)c2)c(I)c1`, the AC50 (THRA (gene 7067) [1]) was 0.276 µM (active), the AC50 (THRB (gene 7068) [2]) was 0.0242 µM (active) and the AC50 (THRB (gene 7068) [3]) was 0.246 µM (active). For the same compound, the AC50 [4] was 31.5 µM (active) and the outcome [5] was “inactive”.

— PubChem BioAssay (EPA / NIEHS)
